Test [1] concerns the target T1, Serine/threonine-protein kinase D2 (Homo sapiens) (UniProt Q9BZL6).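 Further: mean value of PRKD2 inhibition, from the GSK PKIS screening panel.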
T1 sequence (whole entry): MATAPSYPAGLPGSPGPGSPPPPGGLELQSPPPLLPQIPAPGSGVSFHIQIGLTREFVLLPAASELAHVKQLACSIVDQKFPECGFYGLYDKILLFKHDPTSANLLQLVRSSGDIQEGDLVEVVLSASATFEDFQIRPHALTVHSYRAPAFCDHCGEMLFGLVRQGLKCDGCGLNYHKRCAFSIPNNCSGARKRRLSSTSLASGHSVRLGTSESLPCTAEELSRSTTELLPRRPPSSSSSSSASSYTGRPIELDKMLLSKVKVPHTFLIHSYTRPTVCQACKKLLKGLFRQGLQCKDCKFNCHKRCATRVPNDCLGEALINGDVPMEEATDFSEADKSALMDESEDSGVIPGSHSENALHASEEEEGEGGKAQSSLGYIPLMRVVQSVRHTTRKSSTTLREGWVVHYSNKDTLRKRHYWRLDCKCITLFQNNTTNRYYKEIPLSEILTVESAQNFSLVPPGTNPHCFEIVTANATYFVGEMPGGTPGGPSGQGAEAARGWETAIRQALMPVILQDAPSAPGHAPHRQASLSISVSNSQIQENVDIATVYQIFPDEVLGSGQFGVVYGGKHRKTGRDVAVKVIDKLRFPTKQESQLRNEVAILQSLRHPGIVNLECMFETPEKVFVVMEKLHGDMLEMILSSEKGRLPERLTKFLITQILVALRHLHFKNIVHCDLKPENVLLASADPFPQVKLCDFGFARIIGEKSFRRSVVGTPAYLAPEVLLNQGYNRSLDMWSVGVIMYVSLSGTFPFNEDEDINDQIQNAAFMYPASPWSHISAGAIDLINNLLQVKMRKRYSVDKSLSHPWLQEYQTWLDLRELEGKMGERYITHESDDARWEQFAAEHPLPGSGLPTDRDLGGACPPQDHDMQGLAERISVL
Particulars: at 1 µM.

Test [2] addresses T2, Serine/threonine-protein kinase D3 (Homo sapiens) (UniProt O94806).
T2 sequence (whole entry): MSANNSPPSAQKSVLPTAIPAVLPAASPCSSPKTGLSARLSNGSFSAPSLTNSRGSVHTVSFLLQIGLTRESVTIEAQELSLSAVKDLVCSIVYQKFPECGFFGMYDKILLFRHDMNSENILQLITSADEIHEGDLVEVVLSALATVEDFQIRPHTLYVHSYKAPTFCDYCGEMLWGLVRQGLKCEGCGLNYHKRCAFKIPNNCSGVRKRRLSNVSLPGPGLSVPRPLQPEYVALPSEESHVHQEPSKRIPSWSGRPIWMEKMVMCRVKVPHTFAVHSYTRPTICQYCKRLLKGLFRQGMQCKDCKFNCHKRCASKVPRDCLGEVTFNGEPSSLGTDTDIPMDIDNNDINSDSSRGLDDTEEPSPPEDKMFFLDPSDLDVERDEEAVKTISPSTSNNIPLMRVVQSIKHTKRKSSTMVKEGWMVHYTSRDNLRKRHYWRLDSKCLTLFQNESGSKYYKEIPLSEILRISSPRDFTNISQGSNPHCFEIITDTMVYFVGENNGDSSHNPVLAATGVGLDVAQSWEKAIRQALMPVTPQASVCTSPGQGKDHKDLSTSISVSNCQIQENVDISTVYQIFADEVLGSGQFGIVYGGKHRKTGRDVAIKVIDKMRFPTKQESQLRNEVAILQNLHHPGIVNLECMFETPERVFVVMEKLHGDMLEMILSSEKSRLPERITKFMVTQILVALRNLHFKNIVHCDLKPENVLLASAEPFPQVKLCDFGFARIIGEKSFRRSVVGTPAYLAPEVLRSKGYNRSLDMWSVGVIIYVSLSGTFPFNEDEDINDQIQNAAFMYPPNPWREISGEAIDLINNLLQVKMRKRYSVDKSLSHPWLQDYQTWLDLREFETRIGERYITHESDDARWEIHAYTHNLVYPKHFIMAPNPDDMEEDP
Particulars: at 0.1 µM.

Test [3] deals with T2, Serine/threonine-protein kinase D3 (Homo sapiens). Particulars: at 1 µM.
Test [4] has as its target T3, cGMP-dependent protein kinase 1 (Homo sapiens) (UniProt Q13976).
T3 sequence (whole entry): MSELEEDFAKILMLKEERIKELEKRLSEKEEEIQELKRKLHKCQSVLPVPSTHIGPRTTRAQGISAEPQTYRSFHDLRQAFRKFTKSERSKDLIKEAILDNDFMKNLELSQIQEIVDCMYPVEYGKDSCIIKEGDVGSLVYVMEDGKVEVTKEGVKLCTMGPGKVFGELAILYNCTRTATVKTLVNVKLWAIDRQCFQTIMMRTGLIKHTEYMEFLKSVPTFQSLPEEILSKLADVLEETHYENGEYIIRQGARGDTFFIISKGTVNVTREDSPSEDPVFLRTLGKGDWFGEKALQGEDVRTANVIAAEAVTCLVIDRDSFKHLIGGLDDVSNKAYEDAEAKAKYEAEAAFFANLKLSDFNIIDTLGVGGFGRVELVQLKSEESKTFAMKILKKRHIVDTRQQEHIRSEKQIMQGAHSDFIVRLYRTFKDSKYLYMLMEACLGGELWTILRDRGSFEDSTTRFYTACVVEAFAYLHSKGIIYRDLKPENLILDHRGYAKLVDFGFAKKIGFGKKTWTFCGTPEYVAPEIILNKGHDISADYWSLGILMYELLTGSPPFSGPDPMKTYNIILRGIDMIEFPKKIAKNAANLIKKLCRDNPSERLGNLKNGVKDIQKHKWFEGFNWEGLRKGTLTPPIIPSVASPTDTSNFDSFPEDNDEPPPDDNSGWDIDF
Particulars: at 0.1 µM.

For test [5], the target named is T3, cGMP-dependent protein kinase 1 (Homo sapiens). Particulars: at 1 µM.
Test [6] deals with T4, cGMP-dependent protein kinase 2 (Homo sapiens) (UniProt Q13237).
T4 sequence (whole entry): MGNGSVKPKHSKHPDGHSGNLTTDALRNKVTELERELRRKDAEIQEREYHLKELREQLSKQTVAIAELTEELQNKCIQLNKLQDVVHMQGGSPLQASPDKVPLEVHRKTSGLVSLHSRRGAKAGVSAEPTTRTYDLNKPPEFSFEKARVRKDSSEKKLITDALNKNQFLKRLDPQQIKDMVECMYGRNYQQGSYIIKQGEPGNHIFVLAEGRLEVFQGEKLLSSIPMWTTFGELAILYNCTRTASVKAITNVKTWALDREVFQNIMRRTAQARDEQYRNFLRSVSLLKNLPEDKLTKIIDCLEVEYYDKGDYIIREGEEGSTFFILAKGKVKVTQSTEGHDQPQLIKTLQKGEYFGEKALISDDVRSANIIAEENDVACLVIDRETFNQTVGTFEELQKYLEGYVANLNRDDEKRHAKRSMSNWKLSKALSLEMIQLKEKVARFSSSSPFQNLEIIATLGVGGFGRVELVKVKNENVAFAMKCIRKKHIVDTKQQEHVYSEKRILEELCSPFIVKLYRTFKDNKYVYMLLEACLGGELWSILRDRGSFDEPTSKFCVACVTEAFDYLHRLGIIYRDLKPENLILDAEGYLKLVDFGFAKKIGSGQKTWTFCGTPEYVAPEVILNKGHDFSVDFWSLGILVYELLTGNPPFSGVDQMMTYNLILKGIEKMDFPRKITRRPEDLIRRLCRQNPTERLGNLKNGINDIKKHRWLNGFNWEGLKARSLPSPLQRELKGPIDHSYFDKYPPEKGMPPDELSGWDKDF
Particulars: at 0.1 µM.

Test [7] concerns the target T4, cGMP-dependent protein kinase 2 (Homo sapiens). Particulars: at 1 µM.
In test [8] the target is T5, cAMP-dependent protein kinase catalytic subunit PRKX (Homo sapiens) (UniProt P51817).
T5 sequence (whole entry): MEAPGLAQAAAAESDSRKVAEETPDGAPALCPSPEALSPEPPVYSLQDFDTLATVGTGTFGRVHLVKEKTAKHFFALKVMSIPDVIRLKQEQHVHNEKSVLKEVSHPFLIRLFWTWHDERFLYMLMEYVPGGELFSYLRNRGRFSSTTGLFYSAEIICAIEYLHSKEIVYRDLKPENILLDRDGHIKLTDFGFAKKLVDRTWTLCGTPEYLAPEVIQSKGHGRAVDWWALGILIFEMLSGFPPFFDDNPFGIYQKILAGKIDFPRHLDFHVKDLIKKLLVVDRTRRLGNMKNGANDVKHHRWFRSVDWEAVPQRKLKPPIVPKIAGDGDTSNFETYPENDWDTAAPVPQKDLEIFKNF
Particulars: at 0.1 µM.

Test [9] concerns the target T5, cAMP-dependent protein kinase catalytic subunit PRKX (Homo sapiens). Particulars: at 1 µM.
For test [10], the target named is Rho-associated protein kinase 1 (Homo sapiens) (UniProt Q13464). Particulars: at 0.1 µM.
For test [11] the target is unchanged. Particulars: at 1 µM.
For test [12], the target named is Rho-associated protein kinase 2 (Homo sapiens) (UniProt O75116). Particulars: at 0.1 µM.
The target is the same in test [13]. Particulars: at 1 µM.
Test [14] deals with Ribosomal protein S6 kinase alpha-1 (Homo sapiens) (UniProt Q15418). Particulars: at 0.1 µM.
For test [15] the target is unchanged. Particulars: at 1 µM.
Test [16] concerns the target Ribosomal protein S6 kinase alpha-3 (Homo sapiens) (UniProt P51812). Particulars: at 0.1 µM.
Test [17] has the same target. Particulars: at 1 µM.
Test [18] concerns the target Ribosomal protein S6 kinase alpha-2 (Homo sapiens) (UniProt Q15349). Particulars: at 0.1 µM.
Test [19] has the same target. Particulars: at 1 µM.
In test [20] the target is Ribosomal protein S6 kinase alpha-6 (Homo sapiens) (UniProt Q9UK32). Particulars: at 0.1 µM.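 Further: reported value is the mean inhibition of RSK4, from the GSK PKIS kinase inhibitor screen.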
Sequence of Ribosomal protein S6 kinase alpha-6 (Homo sapiens) (Q9UK32 whole entry): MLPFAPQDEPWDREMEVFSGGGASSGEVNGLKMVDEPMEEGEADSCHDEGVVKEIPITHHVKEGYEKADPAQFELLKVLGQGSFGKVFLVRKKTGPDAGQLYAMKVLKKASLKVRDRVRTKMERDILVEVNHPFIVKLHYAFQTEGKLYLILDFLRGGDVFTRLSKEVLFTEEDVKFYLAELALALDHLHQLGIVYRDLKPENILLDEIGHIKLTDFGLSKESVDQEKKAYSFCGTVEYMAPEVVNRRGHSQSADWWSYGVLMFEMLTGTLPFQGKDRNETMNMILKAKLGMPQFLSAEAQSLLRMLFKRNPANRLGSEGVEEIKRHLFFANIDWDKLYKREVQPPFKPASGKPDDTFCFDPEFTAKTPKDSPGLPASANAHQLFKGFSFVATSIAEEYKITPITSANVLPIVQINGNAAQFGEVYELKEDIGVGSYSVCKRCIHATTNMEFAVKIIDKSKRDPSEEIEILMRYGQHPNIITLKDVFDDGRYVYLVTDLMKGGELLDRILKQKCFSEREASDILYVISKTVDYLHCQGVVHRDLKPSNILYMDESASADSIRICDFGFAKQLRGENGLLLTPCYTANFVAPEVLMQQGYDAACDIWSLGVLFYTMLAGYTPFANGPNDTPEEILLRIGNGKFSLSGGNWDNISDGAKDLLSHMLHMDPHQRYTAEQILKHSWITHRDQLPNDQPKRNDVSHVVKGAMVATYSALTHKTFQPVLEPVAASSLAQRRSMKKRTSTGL

Sequence of Rho-associated protein kinase 1 (Homo sapiens) (Q13464 2-1354 limits assumed): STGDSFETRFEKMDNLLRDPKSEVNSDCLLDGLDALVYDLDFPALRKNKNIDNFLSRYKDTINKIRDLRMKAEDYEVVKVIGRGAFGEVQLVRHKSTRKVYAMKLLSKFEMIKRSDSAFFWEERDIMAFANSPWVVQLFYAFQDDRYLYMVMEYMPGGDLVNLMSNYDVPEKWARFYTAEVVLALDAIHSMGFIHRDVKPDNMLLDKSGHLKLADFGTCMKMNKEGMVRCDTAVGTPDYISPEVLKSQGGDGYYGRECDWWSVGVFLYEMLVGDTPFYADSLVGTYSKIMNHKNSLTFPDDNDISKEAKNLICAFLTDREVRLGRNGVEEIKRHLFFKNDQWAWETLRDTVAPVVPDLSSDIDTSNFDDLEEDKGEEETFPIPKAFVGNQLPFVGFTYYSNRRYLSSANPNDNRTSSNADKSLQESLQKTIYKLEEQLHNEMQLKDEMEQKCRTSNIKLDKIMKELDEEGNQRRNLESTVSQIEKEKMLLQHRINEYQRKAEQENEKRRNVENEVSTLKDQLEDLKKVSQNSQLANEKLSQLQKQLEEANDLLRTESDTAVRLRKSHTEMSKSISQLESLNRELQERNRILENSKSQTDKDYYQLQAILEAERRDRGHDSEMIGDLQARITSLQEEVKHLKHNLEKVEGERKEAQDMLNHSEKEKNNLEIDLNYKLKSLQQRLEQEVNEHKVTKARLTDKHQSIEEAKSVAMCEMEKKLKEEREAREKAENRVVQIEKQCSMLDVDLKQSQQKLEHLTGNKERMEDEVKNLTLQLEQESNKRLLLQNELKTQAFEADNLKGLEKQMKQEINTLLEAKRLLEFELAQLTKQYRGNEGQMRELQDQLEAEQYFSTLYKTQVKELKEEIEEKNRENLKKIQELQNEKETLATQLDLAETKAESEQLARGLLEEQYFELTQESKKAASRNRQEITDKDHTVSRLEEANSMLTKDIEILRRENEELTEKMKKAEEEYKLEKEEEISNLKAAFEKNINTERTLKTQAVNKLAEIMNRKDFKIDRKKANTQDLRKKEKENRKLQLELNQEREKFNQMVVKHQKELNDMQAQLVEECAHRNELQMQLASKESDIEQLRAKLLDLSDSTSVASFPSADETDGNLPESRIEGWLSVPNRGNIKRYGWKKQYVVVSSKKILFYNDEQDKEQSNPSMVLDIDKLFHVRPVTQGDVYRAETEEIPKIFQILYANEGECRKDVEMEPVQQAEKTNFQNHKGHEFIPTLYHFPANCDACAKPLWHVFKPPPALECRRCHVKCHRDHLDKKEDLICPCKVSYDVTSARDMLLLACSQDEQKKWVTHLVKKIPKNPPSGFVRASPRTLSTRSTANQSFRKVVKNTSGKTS
Sequence of Ribosomal protein S6 kinase alpha-3 (Homo sapiens) (P51812 whole entry): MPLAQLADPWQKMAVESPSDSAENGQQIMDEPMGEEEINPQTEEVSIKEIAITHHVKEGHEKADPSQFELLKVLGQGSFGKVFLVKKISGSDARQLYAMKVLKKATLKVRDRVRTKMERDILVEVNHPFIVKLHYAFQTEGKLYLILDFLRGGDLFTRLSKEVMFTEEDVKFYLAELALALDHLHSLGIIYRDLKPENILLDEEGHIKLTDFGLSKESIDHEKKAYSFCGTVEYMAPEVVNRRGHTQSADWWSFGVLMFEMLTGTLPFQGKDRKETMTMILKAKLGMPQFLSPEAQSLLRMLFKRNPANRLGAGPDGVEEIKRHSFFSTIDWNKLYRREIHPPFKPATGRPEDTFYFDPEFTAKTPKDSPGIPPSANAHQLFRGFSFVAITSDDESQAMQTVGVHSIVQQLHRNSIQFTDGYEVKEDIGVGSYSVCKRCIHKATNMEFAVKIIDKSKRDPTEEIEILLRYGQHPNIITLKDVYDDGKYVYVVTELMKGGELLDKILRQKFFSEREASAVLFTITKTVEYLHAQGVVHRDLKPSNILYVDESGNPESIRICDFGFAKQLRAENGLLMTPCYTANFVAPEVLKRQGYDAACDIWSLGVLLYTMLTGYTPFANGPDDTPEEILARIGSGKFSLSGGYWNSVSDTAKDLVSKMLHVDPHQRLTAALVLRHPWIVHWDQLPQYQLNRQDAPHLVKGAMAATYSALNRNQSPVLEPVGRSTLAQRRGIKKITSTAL
Sequence of Rho-associated protein kinase 2 (Homo sapiens) (O75116 whole entry, looked up): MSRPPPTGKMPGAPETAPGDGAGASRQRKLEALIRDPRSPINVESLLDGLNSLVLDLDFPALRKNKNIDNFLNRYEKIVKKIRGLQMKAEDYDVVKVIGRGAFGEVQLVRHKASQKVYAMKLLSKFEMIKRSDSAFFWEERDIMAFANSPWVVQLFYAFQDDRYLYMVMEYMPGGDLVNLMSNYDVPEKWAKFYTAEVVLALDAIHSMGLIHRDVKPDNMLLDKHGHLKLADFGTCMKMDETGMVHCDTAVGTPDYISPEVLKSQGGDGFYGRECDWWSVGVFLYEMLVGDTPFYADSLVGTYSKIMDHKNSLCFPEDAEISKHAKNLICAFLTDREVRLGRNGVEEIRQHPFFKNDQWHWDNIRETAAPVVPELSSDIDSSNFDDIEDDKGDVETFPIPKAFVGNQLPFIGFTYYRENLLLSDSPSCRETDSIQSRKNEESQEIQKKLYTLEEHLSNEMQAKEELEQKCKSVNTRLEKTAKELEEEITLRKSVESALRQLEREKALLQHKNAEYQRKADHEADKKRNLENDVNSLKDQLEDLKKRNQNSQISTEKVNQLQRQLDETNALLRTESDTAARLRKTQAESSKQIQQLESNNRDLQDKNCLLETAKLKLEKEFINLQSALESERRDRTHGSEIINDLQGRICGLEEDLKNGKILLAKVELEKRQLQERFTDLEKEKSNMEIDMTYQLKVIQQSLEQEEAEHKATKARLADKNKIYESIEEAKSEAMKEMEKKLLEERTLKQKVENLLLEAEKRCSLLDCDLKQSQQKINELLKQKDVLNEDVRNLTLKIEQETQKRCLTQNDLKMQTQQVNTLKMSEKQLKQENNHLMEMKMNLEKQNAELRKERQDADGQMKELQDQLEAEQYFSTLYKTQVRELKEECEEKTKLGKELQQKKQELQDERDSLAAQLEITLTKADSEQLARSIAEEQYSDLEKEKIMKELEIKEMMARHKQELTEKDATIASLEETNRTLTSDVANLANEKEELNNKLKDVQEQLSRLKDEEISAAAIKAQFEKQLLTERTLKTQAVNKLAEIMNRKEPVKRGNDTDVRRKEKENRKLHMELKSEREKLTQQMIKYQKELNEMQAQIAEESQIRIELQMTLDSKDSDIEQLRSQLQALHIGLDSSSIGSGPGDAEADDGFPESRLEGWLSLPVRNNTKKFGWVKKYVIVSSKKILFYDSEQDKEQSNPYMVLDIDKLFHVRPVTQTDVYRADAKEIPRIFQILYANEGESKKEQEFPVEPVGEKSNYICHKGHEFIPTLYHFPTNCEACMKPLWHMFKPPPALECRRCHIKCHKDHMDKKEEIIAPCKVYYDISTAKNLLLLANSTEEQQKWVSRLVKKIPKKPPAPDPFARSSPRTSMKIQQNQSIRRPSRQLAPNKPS
Sequence of Ribosomal protein S6 kinase alpha-1 (Homo sapiens) (Q15418 whole entry): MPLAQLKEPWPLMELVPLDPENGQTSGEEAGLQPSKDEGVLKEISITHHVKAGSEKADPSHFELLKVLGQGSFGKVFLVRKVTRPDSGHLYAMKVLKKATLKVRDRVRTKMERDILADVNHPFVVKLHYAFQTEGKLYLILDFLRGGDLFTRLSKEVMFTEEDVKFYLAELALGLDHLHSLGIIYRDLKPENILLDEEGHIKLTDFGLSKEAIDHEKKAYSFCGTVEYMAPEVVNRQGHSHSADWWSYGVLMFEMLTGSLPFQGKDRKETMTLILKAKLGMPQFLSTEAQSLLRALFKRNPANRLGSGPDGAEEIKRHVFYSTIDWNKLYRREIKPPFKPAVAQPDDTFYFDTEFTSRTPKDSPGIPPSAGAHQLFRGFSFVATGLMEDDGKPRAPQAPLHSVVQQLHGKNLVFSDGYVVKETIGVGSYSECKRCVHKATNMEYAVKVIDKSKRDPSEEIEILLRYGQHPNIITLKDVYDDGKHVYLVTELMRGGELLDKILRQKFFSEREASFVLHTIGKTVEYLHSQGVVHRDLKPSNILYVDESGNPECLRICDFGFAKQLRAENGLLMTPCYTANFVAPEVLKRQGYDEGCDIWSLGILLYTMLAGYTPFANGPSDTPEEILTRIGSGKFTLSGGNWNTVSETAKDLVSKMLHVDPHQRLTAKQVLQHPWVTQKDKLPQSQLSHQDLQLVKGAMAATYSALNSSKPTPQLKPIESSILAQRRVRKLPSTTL

For `COc1cc(N2CCN(C(C)C)CC2)ccc1Nc1nc(Nc2cccc3ncccc23)c2cc[nH]c2n1`, the inhibition in [1] is 4.37%; in test [2], -0.78%; in [3], 4.56%; in test [4] it was -1.01%; in test [5], 2.36%; in test [6], 0.84%. The inhibition in test [7] is 0.42%; in test [8], 0.02%; in test [9], -0.18%; in [10], 0.12%; in test [11], 0.37%; in test [12], 0.02%. Moreover, the inhibition in test [13] is 0.45%; in test [14] it was 0.19%; in [15] it was 3.05%; in [16] it was 1.66%; in test [17], 5.2%; in [18] it was 1.37%. In addition, the figures for the inhibition in test [19] and in test [20] were 3.33% and 0.58%, respectively.
Consider `CN(c1ccc(NC(=O)NCCN2CCOCC2)cc1)c1ccnc(Nc2ccc(CS(C)(=O)=O)cc2)n1`, for which the inhibition turned out to be 1.04% in [1]; 1.13% in test [2]; 0.94% in test [3]; 2.25% in [4]; 2.49% in [5]; 0.06% in [6]. Also, the inhibition in [7] worked out at 0.57%; in [8], 2.36%; in test [9], 4.38%; in test [10], 1.51%; in [11], 8.01%; in [12], 4.87%. The inhibition stood at 18.1% in test [13]; 1.1% in test [14]; 3.56% in test [15]; 2.14% in test [16]; 2.69% in [17]; 1.38% in test [18]. In addition, the values for the inhibition in test [19] and in [20] were 2.28% and 1.79%, respectively.
`O=C(O[C@H]1CN[C@H](C#Cc2cc3ncnc(Nc4ccc5c(cnn5Cc5ccccc5)c4)c3s2)C1)N1CCOCC1`: the inhibition was 1.12% in test [1]; 0.01% in test [2]; 1.45% in [3]; -0.48% in test [4]; -0.54% in [5]; -0.72% in test [6]. The inhibition is 0.09% in test [7]; -0.58% in test [8]; -0.71% in test [9]; -2.14% in test [10]; -2.07% in test [11]; -1.02% in test [12]. The inhibition in test [13] was -1.36%; in test [14], -1.77%; in test [15], -0.14%; in [16], 0.74%; in test [17] it was 1.52%; in test [18] it was -0.5%. Moreover, the figures for the inhibition in test [19] and in test [20] were -1.02% and -1.39%, respectively.

A word on the inhibition: it is the relative decrease from the control value, in per cent.

These data come from ChEMBL document CHEMBL1961873, “Compounds: GSK PKIS; Assays: Nanosyn kinase panel” (2012).
